# Screening results from PubChem BioAssay.
# Compounds with a hit are over-represented: about 2.6% of the library has one in this group of screens.
# PAD4 FP inh = inhibitors of human PAD4 | Q9UM07 | recombinant PAD4, RCA probe fluorescence polarization | inhibition, % at 6.36 µM | 330,000 tested, 0.41% active;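 active = percent inhibition above a cutoff equal to the mean of all tested compounds plus 3 SD, cut at about 15% in these data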;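 note: 0% = PAD4 with RCA probe and DMSO and 100% = probe without PAD4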
# PRMT1 FP inh = PRMT1 (human) inhibition, primary screen. Q99873. recombinant PRMT1, activity-based probe fluorescence polarization. inhibition, % at 2.79 µM. 370,000 tested, 1.3% active. AID 652257;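 active = inhibition above about 21% made by adding two undisclosed values, limit read from the data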
# SIAE inh = blocks human sialic acid acetylesterase. Q9HAT2. SIAE FP-Rh probe binding, fluorescence polarization. inhibition, % at 9.66 µM. 370,000 tested, 0.69% active;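 active = inhibition above a cutoff: mean of compounds within the control limits plus 3 SD of those, cut at about 17% in these data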;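 note: 0% = plate median of compound wells and 100% = probe without SIAE protein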
# Fam108B inh = counter-screen for RBBP9 inhibitors: inhibitors of mouse Fam108B. inhibition, % at 9.51 µM. 300,000 tested, 0.33% active. recombinant Fam108B, FP-Rh probe fluorescence polarization;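 active = inhibition above the screen mean inhibition plus 3 SD, computed separately per campaign, cut at about 18% in these data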;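 note: inhibitors lower polarization as less probe binds the enzyme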
# TCR-CD3 inh = inhibitors of human TCR-CD3 interaction; TAMRA-labeled TCR probe fluorescence, biochemical; inhibition, % at 9.4 µM; 360,000 tested, 0.37% active; in the data active = inhibition above about 19%;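 note: recombinant mutant TCR 2C K166C tagged with TAMRA read by polarization; 0% = receptor in buffer alone and 100% = receptor with positive control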
# PME-1 primary = PME-1 (human) inhibition; recombinant PME-1, FP-Rh probe fluorescence polarization; inhibition, % at 5.9 µM; 320,000 tested, 0.53% active;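 active = inhibition above the campaign mean of all compounds plus 3 SD, cut at about 26% in these data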;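 note: competitive labeling of PME-1 active site by serine hydrolase directed probe; 0% = PME-1 with DMSO and 100% = wells lacking PME-1 enzyme; inhibitors block probe labeling so polarization falls and inhibition rises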
# Fam108b inh conf = confirmation of mouse Fam108b serine hydrolase inhibitors | AID 1978 | shares compounds with Fam108B inh | 930 tested, 44% active | recombinant Fam108b, FP-Rh probe fluorescence polarization | inhibition, % at 9.51 µM;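 active = inhibition above a limit from the primary screen, the mean over all compounds plus 3 SD, cut at about 19% in these data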;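 note: 0% = median of active Fam108b wells and 100% = catalytically dead S170A mutant; inhibitors free the probe so polarization falls as inhibition rises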
# Fam108b ABPP HTS = mouse ABHD17B inhibition; shares compounds with Fam108B inh; recombinant Fam108b, gel-based ABPP, fluorophosphonate probe; inhibition, % at 20 µM; 260 tested, 44% active; in the data active = inhibition above about 40%
# * hit, by the source's call; . = no result shown.
SMILES,PAD4 FP inh,PRMT1 FP inh,SIAE inh,Fam108B inh,TCR-CD3 inh,PME-1 primary,Fam108b inh conf,others
Cc1[nH]c2ccccc2c1/C=N/Nc1ccccn1,.,2,4,.,2,.,.,
O=C(Cc1c[nH]c2ccccc12)Nc1ccc(Nc2cccnc2)c(-c2cccc(Cl)c2)c1,.,-4,9,.,-4,.,.,
COc1ccc(CCNC(=O)c2cc3c(C)nn(-c4ccccc4)c3s2)cc1OC,.,-4,-34,.,.,.,.,
CC(C)c1nnc(NC(=O)c2cccs2)s1,-2,25*,2,4,-4,3,.,
Cc1nn(-c2ccccc2)c(Cl)c1/C=N/Nc1ccc(S(=O)(=O)Nc2ccccc2C(=O)O)cc1[N+](=O)[O-],-3,-1,18*,33*,0,51*,51*,
Cc1ccc(/C=C2\SC(=S)N(/N=C/c3cc([N+](=O)[O-])ccc3O)C2=O)o1,-1,.,.,25*,.,5,26*,
COc1ccc2cc(CN(CCc3ccccc3)Cc3nnnn3Cc3ccco3)c(=O)[nH]c2c1,-3,22*,-2,-6,5,-5,.,
COC(=O)[C@]12C[C@H](CC(=O)NCCCN3CCCC3=O)C(=O)N(CCC3=CCCCC3)C1=C[C@H](C1CCCC1)O[C@@H]2C,.,-5,-3,.,.,.,.,
Cc1ccc(Nc2nc(-c3sc(NC(=O)c4ccc([N+](=O)[O-])cc4)nc3C)cs2)cc1,2,.,.,22*,.,11,8,
CCCC[C@H]1C2CC(OC(=O)Nc3ccccc3Cl)C(C2)[C@H]2CCCCN21 (stereo not given in full),.,4,2,.,.,.,.,
CCOc1cccc(/C=N/NC(=O)c2cc(-c3cccn3C)n[nH]2)c1O,-6,2,14,22*,8,-2,9,
CCOCc1cnc(C)nc1NCC(=O)c1c(C)[nH]c2ccccc12,2,2,3,57*,-7,-2,5,
NC(=O)c1sc2nc(-c3ccccc3)ccc2c1N,-7,4,2,3,-6,14,.,
O=C1c2ccccc2C(=O)c2c([N+](=O)[O-])ccc(O)c21,14,6,0,31*,-7,29*,36*,Fam108b ABPP HTS=30
CCOc1ccccc1Nc1nc(-c2sc(NC(=O)c3ccc([N+](=O)[O-])cc3)nc2C)cs1,-6,.,.,22*,.,19,24*,
O=C1/C(=C/C=C/c2ccco2)SC(=S)N1c1ccc(O)cc1,-14,25*,9,19*,10,-10,-1,
COc1ccc(-n2c(SCC(=O)Nc3ccc(S(=O)(=O)Nc4nccs4)cc3)nnc2-c2cccs2)cc1,.,4,-16,.,.,.,.,
CS(=O)(=O)N(CC(=O)N1CCN(Cc2ccccc2)CC1)c1ccccc1F,1,1,-1,2,8,0,.,
COC(=O)[C@]12C[C@H](CC(=O)NCc3ccccc3)C(=O)N(Cc3ccco3)C1=C[C@H](C(C)(C)C)O[C@@H]2C,.,5,1,.,.,.,.,
CC(C)c1cc(C(C)C)c(S(=O)(=O)N2CCCC(C(=O)N3CCN(Cc4ccccc4)CC3)C2)c(C(C)C)c1 (stereo not given),.,-1,3,.,.,.,.,
Cc1cc(N2CCCN(C)CC2)n2nc(C)nc2n1,.,0,0,.,.,.,.,
O=C(NCc1ccccc1)c1sc(=S)n2c1[nH]c(=O)c1ccccc12,-5,3,-17,40*,3,11,55*,Fam108b ABPP HTS=0
CN(C)C(=O)C[C@H]1CC[C@H]2[C@H](COc3ccc(NC(=O)C4CC4)cc3C(=O)N2C)O1,.,-6,1,.,.,.,.,
O=C(NCC(c1ccccc1)c1ccccc1)[C@H](Cc1c[nH]c2ccccc12)NC1(C(=O)NC2CCCCC2)CCCC1,.,3,4,.,.,.,.,
CC1(c2nnnn2Cc2ccccc2)CCSCC(=O)N1Cc1cccs1 (stereo not given),.,1,5,.,.,.,.,
CCN(CC)S(=O)(=O)c1ccc(Nc2ccc(-c3ccc4c(c3)OCCO4)nn2)cc1,-1,0,8,20*,2,-68,-127,
Cc1ccccc1CN1CCCCC(NC(=O)c2ccc(COc3ccccc3)cc2)C1=O (stereo not given),.,1,-8,.,.,.,.,
Cc1ccc2nc(CSc3nc(C)ccc3C#N)[nH]c2c1,-2,4,6,42*,-8,4,40*,Fam108b ABPP HTS=55*
